Assay results from PubChem BioAssay (EPA / NIEHS).
Inconclusive results are not listed. Active and inactive are the calls of the source. How the source made its calls: active means hit-call score of the fitted dose curve at least 0.9, where 1 is the maximum; inconclusive means response in the unintended direction; inactive means score below 0.9.

read-out: ABC Transporter (ABCB1), ABCB1 (gene 5243); assay: CLD_ABCB1_48hr: CellzDirect (CLD) Gene Expression Assay for ABC Transporter (ABCB1) at 48 hours (AID 2283695);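 on AC50: potency for induction meaning increase of mRNA over DMSO vehicle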
Procedure: CLD_48hr is a cell-based, multiplexed-readout assay that uses hepatocyte, a human liver primary cell, with measurements taken at 48 hours after chemical dosing in a 96-well plate.CLD_ABCB1_48hr is one of 16 assay component(s) measured or calculated from the CLD_48hr assay. It is designed to make measurements of mRNA induction, a form of inducible reporter, as detected with chemiluminescence signals by Quantitative Nuclease Protection Assay (qNPA) technology.Data from the assay component CLD_ABCB1_48hr was analyzed at the endpoint, CLD_ABCB1_48hr, in the positive analysis fitting direction relative to DMSO as the negative control and baseline of activity. Using a type of inducible reporter, gain-of-signal activity can be used to understand changes in the reporter gene as they relate to the gene ABCB1. Furthermore, this assay endpoint can be referred to as a primary readout. To generalize the intended target to other relatable targets, this assay endpoint is annotated to the transporter intended target family, where subfamily is ABC transporter.
Human hepatocyte cultures were treated daily for two consecutive days with fresh dosing solutions containing appropriate concentrations of the 320 ToxCast chemicals (chemical identities were blinded to CellzDirect and other ToxCast collaborators), vehicle control (0.2% DMSO), and positive control inducers as summarized in Table 1. Due to the large number of treatment groups and chemicals examined, the ToxCast chemicals were divided into two groups (spanning two independent cultures of hepatocytes from separate donor preparations (Hu778: ToxCast plates 1 and 2; Hu776: ToxCast plates 3 and 4). Each preparation of human hepatocyte cultures was treated with respective vehicle control, medium only control, set of six positive controls/reference chemicals for the five hepatic receptor pathways, and a subset of eight of the ToxCast chemicals (indoxacarb, pyrithiobac-sodium, norflurazon, cyhalofop-butyl, methomyl, thiram, acetochlor, and propiconazole). These replicate data, coupled with internal replicates designed within the blinded ToxCast chemical library, provided additional data to evaluate interindividual differences between hepatocyte preparations and their potential impact on chemical profiles.Cell morphology and integrity were evaluated using phase-contrast microscopy as an indicator of hepatocyte cell health (Tyson & Green, 1987). Cultures for each treatment group (i.e., media, vehicle [0.2% DMSO], positive control inducers [multiple concentrations], and the ToxCast chemicals [multiple concentrations]) were observed and cell morphology was assessed relative to vehicle control cultures at each harvest time point (0, 6, 24, or 48 h). […] Images were evaluated at the conclusion of the study to assess changes in cell integrity and account for the effects of chemical exposure on uncharacteristic changes in concentration-dependent gene expression profiles. The results from these determinations of apparent cytotoxicity were annotated (yes/no) alongside the corresponding qNPA data for reference.At the conclusion of each treatment period, hepatocyte cultures (96-well) were washed with 1 volume of HBSS, lysed by addition of 25 ul ArrayPlate lysis buffer (HTG, Tucson, AZ), and 70 ul/well of Denaturation Oil, denatured by incubation at 95C for 10 min, and frozen at approximately -70C until analysis by nuclease protection assay (qNPA) (Roberts et al., 2007). For qNPA analysis, cell lysates were thawed at 50C for approximately 30 min, qNPA probes were added, and samples were incubated at 95C for 10 min to begin the detection process by denaturing the target RNA, dissociating the duplexes and secondary structure hybridization. At the conclusion of the hybridization period, S1 nuclease reagent was added to each sample to digest all nonprotected nucleotides at 50C for 60-90 min. […]

Structure (SMILES)	outcome	AC50
CCOc1nc(F)cc2nc(S(=O)(=O)Nc3c(Cl)cccc3Cl)nn12	inactive	–
Cc1c(COC(=O)[C@@H]2[C@H](/C=C(\Cl)C(F)(F)F)C2(C)C)cccc1-c1ccccc1	inactive	–
Nc1c(Cl)c(F)nc(OCC(=O)O)c1Cl	inactive	–
CCOP(=S)(OCC)Oc1nc(Cl)n(C(C)C)n1	inactive	–
N#CN=C1SCCN1Cc1ccc(Cl)nc1	inactive	–
Cc1nc(N(C)C)nc(OC(=O)N(C)C)c1C	inactive	–
CCCCC(O)(Cn1cncn1)c1ccc(Cl)cc1Cl (stereo not given)	–	31.9 µM (active)
Cn1c(-c2ccccc2)cc(-c2ccccc2)[n+]1C	inactive	–
O=C(Nc1ccccc1-c1ccc(Cl)cc1)c1cccnc1Cl	inactive	–
Cc1ccc(N=CN(C)C=Nc2ccc(C)cc2C)c(C)c1	inactive	–
CCCCC(C#N)(Cn1cncn1)c1ccc(Cl)cc1 (stereo not given)	inactive	–
CSC(=O)c1c(C(F)F)nc(C(F)(F)F)c(C(=O)SC)c1CC(C)C	inactive	–
OC(c1ccc(Cl)cc1)(c1ccc(Cl)cc1)C(Cl)(Cl)Cl	inactive	–
CC(C)(C)C(=O)C(Oc1ccc(Cl)cc1)n1cncn1 (stereo not given)	inactive	–
CC(C)Nc1nc(Cl)nc(NC(C)C)n1	inactive	–
CC1(C)CCC(=Cc2ccc(Cl)cc2)C1(O)Cn1cncn1 (stereo not given)	inactive	–
Clc1cccc(C(Cl)(Cl)Cl)n1	inactive	–
COCC(=O)N(c1c(C)cccc1C)C(C)C(=O)OC (stereo not given)	inactive	–
CC1(C)C(C(=O)OC(C#N)c2cccc(Oc3ccccc3)c2)C1(C)C (stereo not given)	inactive	–
CS(=O)(=O)c1ccc(C(=O)C2C(=O)CCCC2=O)c([N+](=O)[O-])c1	inactive	–

Structure (SMILES)	outcome	AC50
COP(=O)(OC)O/C(C)=C/C(=O)N(C)C	inactive	–
C=C(C)CN(CC)c1c([N+](=O)[O-])cc(C(F)(F)F)cc1[N+](=O)[O-]	inactive	–
CCCN(CC)CC1COC2(CCC(C(C)(C)C)CC2)O1 (stereo not given)	inactive	–
CCOc1cc(C(C)(C)C)ccc1C1COC(c2c(F)cccc2F)=N1 (stereo not given)	inactive	–
COC(=O)c1c(C(F)F)nc(C(F)(F)F)c(C2=NCCS2)c1CC(C)C	inactive	–
CCN(CC)C(=O)C(C)Oc1cccc2ccccc12 (stereo not given)	inactive	–
O=c1n(Cl)c(=O)n(Cl)c(=O)n1Cl	inactive	–
CC(C)N1C(=O)c2ccccc2NS1(=O)=O	inactive	–
CCCCOCN(C(=O)CCl)c1c(CC)cccc1CC	inactive	–
COc1ccc(-c2ccccc2)cc1NNC(=O)OC(C)C	inactive	–
CC(C)C1(C)N=C(c2ncccc2C(=O)O)NC1=O (stereo not given)	inactive	–
COP(=S)(OC)SCn1nnc2ccccc2c1=O	inactive	–
COCc1cnc(C2=NC(C)(C(C)C)C(=O)N2)c(C(=O)O)c1 (stereo not given)	inactive	–
COCC(C)N(C(=O)CCl)c1c(C)csc1C (stereo not given)	inactive	–
CNC(=O)N(C)c1nnc(C(C)(C)C)s1	inactive	–
CCSC(=O)N1CCCCCC1	inactive	–
CCCC(=NOCC)C1=C(O)CC(CC(C)SCC)CC1=O (stereo not given)	inactive	–
COC(=O)NS(=O)(=O)c1ccc(N)cc1	inactive	–
COc1cc(OC)nc(NC(=O)NS(=O)(=O)c2ncccc2OCC(F)(F)F)n1	inactive	–
COP(=S)(OC)Oc1ccc([N+](=O)[O-])c(C)c1	inactive	–
